Measured values reported in article PMC9911399, “Two distinct binding modes provide the RNA-binding protein RbFox with extraordinary sequence specificity”.
Positions count from the first letter of the chain named. Over roughly 16,000 sequences, “ka relative to ugcaugu” has its median near 0.096; the highest 2% begin near 0.35. The entries come from a sample that favours the highest values as a whole.

T1: RBFOX1 RRM RbFoxmut (Fox-RRM*) (Homo sapiens, UniProt Q9NWB1 109-208, R118D;E147R;N151S;E152T)
T1 sequence: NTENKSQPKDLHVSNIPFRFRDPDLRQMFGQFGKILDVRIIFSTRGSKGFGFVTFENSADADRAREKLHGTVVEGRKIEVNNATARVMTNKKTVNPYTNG

B1: UCCCGUA (DNA:RNA)
RNA: GGGAGACCGGAAUUCAGAUUGUCCUCCCGUAUUAAAUCCCGUCGUAGCCACCA
DNA 1: CAATCTGAATTCCGGTCTCCC
DNA 2: TGGTGGCTACGACGGGATT
B2: UGAAAUG (DNA:RNA)
RNA: B1 RNA with C26G, C27A, C28A, G29A, A31G
DNA 1: CAATCTGAATTCCGGTCTCCC
DNA 2: TGGTGGCTACGACGGGATT
B3: CUGAAUG (DNA:RNA)
RNA: B1 RNA with U25C, C26U, C27G, C28A, G29A, A31G
DNA 1: CAATCTGAATTCCGGTCTCCC
DNA 2: TGGTGGCTACGACGGGATT
B4: UGAUUGU (DNA:RNA)
RNA: B1 RNA with C26G, C27A, C28U, G29U, U30G, A31U
DNA 1: CAATCTGAATTCCGGTCTCCC
DNA 2: TGGTGGCTACGACGGGATT
B5: CUGAAUC (DNA:RNA)
RNA: B1 RNA with U25C, C26U, C27G, C28A, G29A, A31C
DNA 1: CAATCTGAATTCCGGTCTCCC
DNA 2: TGGTGGCTACGACGGGATT
B6: UGAAUGU (DNA:RNA)
RNA: B1 RNA with C26G, C27A, C28A, G29U, U30G, A31U
DNA 1: CAATCTGAATTCCGGTCTCCC
DNA 2: TGGTGGCTACGACGGGATT
B7: CCCUGAA (DNA:RNA)
RNA: B1 RNA with U25C, C28U, U30A
DNA 1: CAATCTGAATTCCGGTCTCCC
DNA 2: TGGTGGCTACGACGGGATT
B8: CGGUUCC (DNA:RNA)
RNA: GGGAGACCGGAAUUCAGAUUGUCCCGGUUCCUUAAAUCCCGUCGUAGCCACCA
DNA 1: CAATCTGAATTCCGGTCTCCC
DNA 2: TGGTGGCTACGACGGGATT
B9: UUUCGAG (DNA:RNA)
RNA: B1 RNA with C26U, C27U, U30A, A31G
DNA 1: CAATCTGAATTCCGGTCTCCC
DNA 2: TGGTGGCTACGACGGGATT
B10: AUUAUUA (DNA:RNA)
RNA: B1 RNA with U25A, C26U, C27U, C28A, G29U
DNA 1: CAATCTGAATTCCGGTCTCCC
DNA 2: TGGTGGCTACGACGGGATT
B11: UUUUUAA (DNA:RNA)
RNA: B8 RNA with C25U, G26U, G27U, C30A, C31A
DNA 1: CAATCTGAATTCCGGTCTCCC
DNA 2: TGGTGGCTACGACGGGATT
B12: ACUUAAG (DNA:RNA)
RNA: B8 RNA with C25A, G26C, G27U, U29A, C30A, C31G
DNA 1: CAATCTGAATTCCGGTCTCCC
DNA 2: TGGTGGCTACGACGGGATT
B13: CCAGAGG (DNA:RNA)
RNA: B8 RNA with G26C, G27A, U28G, U29A, C30G, C31G
DNA 1: CAATCTGAATTCCGGTCTCCC
DNA 2: TGGTGGCTACGACGGGATT
B14: UCGAGAA (DNA:RNA)
RNA: B1 RNA with C27G, C28A, U30A
DNA 1: CAATCTGAATTCCGGTCTCCC
DNA 2: TGGTGGCTACGACGGGATT
B15: UUUCGCU (DNA:RNA)
RNA: B1 RNA with C26U, C27U, U30C, A31U
DNA 1: CAATCTGAATTCCGGTCTCCC
DNA 2: TGGTGGCTACGACGGGATT
B16: CGAACGU (DNA:RNA)
RNA: B8 RNA with G27A, U28A, U29C, C30G, C31U
DNA 1: CAATCTGAATTCCGGTCTCCC
DNA 2: TGGTGGCTACGACGGGATT
B17: UGGACCG (DNA:RNA)
RNA: B8 RNA with C25U, U28A, U29C, C31G
DNA 1: CAATCTGAATTCCGGTCTCCC
DNA 2: TGGTGGCTACGACGGGATT
B18: GGAACGU (DNA:RNA)
RNA: B8 RNA with C25G, G27A, U28A, U29C, C30G, C31U
DNA 1: CAATCTGAATTCCGGTCTCCC
DNA 2: TGGTGGCTACGACGGGATT
B19: UUGAACG (DNA:RNA)
RNA: B8 RNA with C25U, G26U, U28A, U29A, C31G
DNA 1: CAATCTGAATTCCGGTCTCCC
DNA 2: TGGTGGCTACGACGGGATT
B20: GUUAACG (DNA:RNA)
RNA: B8 RNA with C25G, G26U, G27U, U28A, U29A, C31G
DNA 1: CAATCTGAATTCCGGTCTCCC
DNA 2: TGGTGGCTACGACGGGATT
B21: UGGAACG (DNA:RNA)
RNA: B8 RNA with C25U, U28A, U29A, C31G
DNA 1: CAATCTGAATTCCGGTCTCCC
DNA 2: TGGTGGCTACGACGGGATT
B22: UUAAACG (DNA:RNA)
RNA: B8 RNA with C25U, G26U, G27A, U28A, U29A, C31G
DNA 1: CAATCTGAATTCCGGTCTCCC
DNA 2: TGGTGGCTACGACGGGATT
B23: UUGAACC (DNA:RNA)
RNA: B8 RNA with C25U, G26U, U28A, U29A
DNA 1: CAATCTGAATTCCGGTCTCCC
DNA 2: TGGTGGCTACGACGGGATT
B24: CCGAACG (DNA:RNA)
RNA: B8 RNA with G26C, U28A, U29A, C31G
DNA 1: CAATCTGAATTCCGGTCTCCC
DNA 2: TGGTGGCTACGACGGGATT
B25: CGGAACG (DNA:RNA)
RNA: B8 RNA with U28A, U29A, C31G
DNA 1: CAATCTGAATTCCGGTCTCCC
DNA 2: TGGTGGCTACGACGGGATT
B26: GAACGUU (DNA:RNA)
RNA: B1 RNA with U25G, C26A, C27A, A31U
DNA 1: CAATCTGAATTCCGGTCTCCC
DNA 2: TGGTGGCTACGACGGGATT
B27: UGGACGU (DNA:RNA)
RNA: B8 RNA with C25U, U28A, U29C, C30G, C31U
DNA 1: CAATCTGAATTCCGGTCTCCC
DNA 2: TGGTGGCTACGACGGGATT
B28: CGCUCCU (DNA:RNA)
RNA: B8 RNA with G27C, U29C, C31U
DNA 1: CAATCTGAATTCCGGTCTCCC
DNA 2: TGGTGGCTACGACGGGATT
B29: GGAGGUA (DNA:RNA)
RNA: B1 RNA with U25G, C26G, C27A, C28G
DNA 1: CAATCTGAATTCCGGTCTCCC
DNA 2: TGGTGGCTACGACGGGATT
B30: GGCCGUU (DNA:RNA)
RNA: B1 RNA with U25G, C26G, A31U
DNA 1: CAATCTGAATTCCGGTCTCCC
DNA 2: TGGTGGCTACGACGGGATT
B31: GUUUUCU (DNA:RNA)
RNA: B8 RNA with C25G, G26U, G27U, C31U
DNA 1: CAATCTGAATTCCGGTCTCCC
DNA 2: TGGTGGCTACGACGGGATT

Target: T1, RBFOX1 RRM RbFoxmut (Fox-RRM*)
Assay: EMSA; HiTS-Eq, 1 nM pool, 10 min; buffer printed only for the single-RNA assays: 10 mM Tris pH 7.5, 150 mM NaCl, 3.4 mM EDTA, 0.001% NP-40, 30 C
Conditions: tags: His6 N-terminal (pET28a); label: 5' 32P
In short: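 Purified wild-type or mutant RbFox RRM at increasing concentrations was equilibrated with 1 nM of 5′-radiolabelled RNA carrying 7 randomized nucleotides for 10 min in 50 µL. Unbound RNA was separated by 8% native PAGE and sequenced. Relative association constants came from read-count changes of each RNA species compared with the control reaction, normalised to the cognate motif.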

Binder | binding signal
B1 | 0.12 KA relative to UGCAUGU
B2 | 0.158 KA relative to UGCAUGU
B3 | 0.915 KA relative to UGCAUGU
B4 | 0.308 KA relative to UGCAUGU
B5 | 0.315 KA relative to UGCAUGU
B6 | 0.75 KA relative to UGCAUGU
B7 | 0.0778 KA relative to UGCAUGU
B8 | 0.104 KA relative to UGCAUGU
B9 | 0.107 KA relative to UGCAUGU
B10 | 0.154 KA relative to UGCAUGU
B11 | 0.1 KA relative to UGCAUGU
B12 | 0.174 KA relative to UGCAUGU
B13 | 0.0884 KA relative to UGCAUGU
B14 | 0.116 KA relative to UGCAUGU
B15 | 0.0799 KA relative to UGCAUGU
B16 | 0.175 KA relative to UGCAUGU

Binder | binding signal
B17 | 0.238 KA relative to UGCAUGU
B18 | 0.415 KA relative to UGCAUGU
B19 | 0.39 KA relative to UGCAUGU
B20 | 0.111 KA relative to UGCAUGU
B21 | 0.84 KA relative to UGCAUGU
B22 | 0.0812 KA relative to UGCAUGU
B23 | 0.129 KA relative to UGCAUGU
B24 | 0.211 KA relative to UGCAUGU
B25 | 0.53 KA relative to UGCAUGU
B26 | 0.199 KA relative to UGCAUGU
B27 | 0.147 KA relative to UGCAUGU
B28 | 0.0521 KA relative to UGCAUGU
B29 | 0.121 KA relative to UGCAUGU
B30 | 0.0754 KA relative to UGCAUGU
B31 | 0.0724 KA relative to UGCAUGU
